BJeLR viab HTS: BJeLR cell viability loss, primary screen, luminescence, CellTiterGlo ATP; BJeLR fibroblasts viability, 48 h; HRASV12, hTERT and SV40 LT/ST transformed; viability loss activity score, % (no concentration beside the values); 0.64% of 30,000 active; AID 2275, 2010; in the data active = viability loss activity score above about 50%;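 also: higher score means fewer live cells and less ATP luminescence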
A1 inhib: inducers of caspase activity in MEF A1-2A-BIM cells, primary screen, A1 inhibitor project, cell-based, CaspaseGlo luminescence; caspase activation, % (no concentration beside the values); 0.51% of 21,000 active; caspase-Glo luminescence, 3 h; percent of clofoctol signal, DMSO as zero; AID 2241, 2010;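 active = most replicate scores above 10, or exactly half above 10 with mean activity above 10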;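 also: effector caspase 3 and 7 activity cleaving a DEVD luciferin substrate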
Active calls of the source: *; / = not tested or not shown. Compounds with a hit are over-represented: about 0.9% of the library has one in this group of screens.

SMILES	BJeLR viab HTS	A1 inhib
CCNCC(O)c1cccc(OC(=O)c2ccccc2C)c1 (stereo not given)	-7	0
CCN1C[C@]2(COC)CC[C@H](O)[C@]34C1[C@H](C[C@H]23)[C@@]1(O)C[C@H](OC)[C@H]2C[C@@H]4[C@@H]1[C@H]2OC(C)=O	0	0
C[C@@H]1CCC/C=C/[C@H]2C[C@@H](O)C[C@@H]2[C@@H](O)/C=C\C(=O)O1	39	5
COC(=O)C12CC3CC(C(C)O)C1N(CCc1c2[nH]c2ccc(OC)cc12)C3 (stereo not given)	3	2
C[C@]12CC[C@H]3[C@@H](CC[C@]4(O)C[C@@H](O)CC[C@]34C=O)[C@@]1(O)CC[C@@H]2C1=CC(=O)OC1	82*	1
C[C@@H]1O[C@@H](O[C@H]2C[C@@H](O)[C@]3(CO)C4C(CC[C@]3(O)C2)[C@@]2(O)CC[C@H](C3=CC(=O)OC3)[C@@]2(C)C[C@H]4O)[C@H](O)[C@H](O)[C@H]1O (stereo not given in full)	119*	1
CO[C@H]1[C@H](O)[C@H](O[C@H]2CC[C@]3(C)C4CC[C@]5(C)[C@H](C6=CC(=O)OC6)CC[C@]5(O)C4CC[C@@H]3C2)O[C@@H](C)[C@@H]1O (stereo not given in full)	116*	0
COc1ccc2c(c1OC)C(=O)O[C@@H]2[C@@H]1c2cc3c(cc2CCN1C)OCO3	-9	-1
CO[C@@H]1[C@H](O)[C@@H](O[C@@H]2C[C@H]3CC[C@@H]4C(CC[C@]5(C)[C@@H](C6=CC(=O)OC6)CC[C@]45O)[C@@]3(C)[C@H](O)C2)O[C@H](C)[C@@H]1O[C@@H]1O[C@H](CO)[C@@H](O)[C@H](O)[C@H]1O (stereo not given in full)	111*	0
CC1OC(O[C@H]2C[C@@H](O)[C@]3(CO)[C@H]4[C@H](O)C[C@]5(C)[C@@H](C6=CC(=O)OC6)CC[C@]5(O)[C@@H]4CC[C@]3(O)C2)C(O)C(O)C1O (stereo not given in full)	100*	2
CCN(CC)c1nc2ccccc2c(=O)n1-c1ccccc1	-4	0
COc1cc2c(cc1OC)-c1c(OC)c(OC)c(N)c3c1[C@H](C2)N(C)CC3	3	1
CC[C@@]1(O)C(=O)OCc2c1cc1n(c2=O)-c2cc3ccccc3nc2C1	121*	0
CO[C@H]1[C@H](O)[C@@H](O[C@H]2CC[C@]3(C=O)C4CC[C@]5(C)[C@@H](C6=CC(=O)OC6)CC[C@]5(O)C4CC[C@@H]3C2)O[C@@H](C)[C@@H]1O (stereo not given in full)	133*	0
C[C@H]1O[C@@H](O[C@H]2[C@@H](O)C[C@H](O[C@H]3[C@@H](O)C[C@H](O[C@H]4CC[C@@]5(C)[C@H](CC[C@@H]6[C@@H]5CC[C@]5(C)[C@@H](C7=CC(=O)OC7)CC[C@]65O)C4)O[C@@H]3C)O[C@@H]2C)C[C@H](O)[C@@H]1O	134*	0
CO[C@H]1[C@@H](O)[C@@H](C)O[C@@H](OC2CCC3(C)C(CC[C@@H]4[C@@H]3CCC3(C)C(C5=CC(=O)OC5)C(O)CC43O)C2)[C@@H]1O (stereo not given in full)	111*	0
COC(=O)C1=CO[C@H](C)[C@@H]2CN3CCC4(C(=O)Nc5ccccc54)C3C[C@H]12 (stereo not given in full)	-3	1
CC(=O)OC1CCC2(C)C(CC[C@@H]3[C@@H]2CCC2(C)C(C4=CC(=O)OC4)CCC32O)C1 (stereo not given in full)	89*	0
C/C=C(\C)[C@H](O)[C@H](C)/C=C(C)/C=C/C/C(C)=C/Cc1[nH]c(OC)c(OC)c(=O)c1C	26	0
O=C(CCl)c1cc(Br)c(Br)s1	35	4
N#Cc1cc2c(nc1SCc1ccccc1Br)C1CCN2CC1	2	/
COC(=O)[C@@]12C(=O)C(C)C(=O)[C@]1(C)C(C)=C[C@H]1[C@]3(C)CC[C@H](OC(C)=O)C(C)(C)[C@H]3CC[C@@]12C (stereo not given in full)	-5	0
COC[C@H]1OC(=O)c2coc3c2[C@@]1(C)C1=C(C3=O)C2CCC(=O)[C@@]2(C)C[C@H]1OC(C)=O (stereo not given in full)	7	52*
CCOc1ccccc1C1NC(=S)NC(c2ccccc2OCC)C12C(=O)NC(=O)NC2=O (stereo not given)	0	/
O=C1CCCC2C3CC(CN12)[C@@H]1CCCCN1C3 (stereo not given in full)	-8	1
SMILES	BJeLR viab HTS	A1 inhib
O=C1NC(=O)C(=C/C=C/c2ccccc2)C(=O)N1	-11	2
COC1CC(O[C@H]2CC[C@@]3(C)C(CCC4C3CC[C@]3(C)C(C5=CC(=O)OC5)CCC43O)C2)OC(C)C1OC1OC(COC2OC(CO)C(O)C(O)C2O)C(O)C(O)C1O (stereo not given in full)	94*	0
C/C1=C/C(=O)O[C@@H]2C[C@@H](CC[C@H](C)/C=C\CC1)O[C@@](O)([C@@H]1CSC(=O)N1)C2	41	23*
CC(C)[C@]12O[C@H]1[C@@H]1O[C@]13[C@]1(O[C@H]1C[C@H]1C4=C(CC[C@@]13C)C(=O)OC4)[C@@H]2O	90*	16*
S=C(Nc1ccccc1)N1CCCCC1c1cccnc1 (stereo not given)	-7	1
CC(=O)O[C@@H](c1nc2ccccc2c(=O)n1[C@@H]1C[C@@]2(OC1=O)c1ccccc1N1C(=O)[C@H](C)N(O)[C@@H]12)C(C)C	-5	0
C[C@H]1O[C@@H](O[C@H]2[C@@H](O)C[C@H](O[C@H]3[C@@H](O)C[C@H](O[C@H]4CC[C@]5(C)C6CC[C@]7(C)[C@@H](C8=CC(=O)OC8)CC[C@]7(O)C6CC[C@@H]5C4)O[C@@H]3C)O[C@@H]2C)C[C@H](O)[C@@H]1O (stereo not given in full)	113*	1
COc1ccc2c3c1O[C@H]1[C@@H](O)CC=C4[C@@H](C2)N(C)CC[C@]431	-2	0
CSc1ncccc1C1=N/C(=C\N(C)C)C(=O)O1	-5	1
C[C@H]1OC(O[C@H]2[C@@H](O)CC(O[C@H]3[C@@H](O)C[C@H](O[C@H]4CC[C@]5(C)C6CC[C@]7(C)[C@@H](C8=CC(=O)OC8)[C@@H](O)C[C@]7(O)[C@@H]6CC[C@@H]5C4)O[C@@H]3C)O[C@@H]2C)C[C@H](O)C1O (stereo not given in full)	98*	0
CSC1=NN1c1cc(C)nc(N)n1	-7	1
COc1ccccc1CN1CCN(Cc2ccccc2)CC1	2	0
Cc1ccccc1OCCCn1cc(C(=O)C(C)(C)C)c2ccccc21	4	/
CN1Cc2c(ccc3c2OCO3)[C@@H]2[C@H]1c1cc3c(cc1C[C@@H]2O)OCO3	41	2
CC12CC[C@H]3C(CCC4(O)CC(O)CCC34O)C1(O)CCC2C1=CC(=O)OC1 (stereo not given in full)	3	0
CC(C)(C)c1cc(C=C(C#N)C#N)cc(C(C)(C)C)c1O	71*	-2
CC(=O)OCC(=O)[C@H]1CC[C@H]2[C@@H]3CC[C@H]4C[C@H](O)CC[C@]4(C)[C@H]3C(=O)C[C@]12C	-4	0

Screens from PubChem.
